# For some of these results: Measured potencies and affinities stand elsewhere. Activity calls are given as the source filed them. Unless noted, how the calls were made is not given here.
# Experiments:
# [1] = HDN33 neuroblastoma growth inhibition, cell-based, chromothripsis tumors, cisplatin or BGB combos (AID 1671450; in the data active means inhibition above about 80%;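 further: cells exposed to compound for four days; 0% = vehicle DMSO and 100% = cell killing by high DMSO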); settings: HDN33 neuroblastoma cells, stronger effect = higher value
# [2] = HTB85 osteosarcoma cell growth inhibition, synergistic combos for chromothripsis tumors, BGB or cisplatin IC20 combos (AID 1671453; in the data active means inhibition above about 80%;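 further: cells exposed for 96 hours before readout; 0% = vehicle DMSO and 100% = high DMSO killing control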); settings: HTB85 osteosarcoma cells, drug combinations, stronger effect = higher value
# [3] = MDA-MB-436 breast carcinoma cell growth inhibition, synergistic combos for chromothripsis tumors, BGB or cisplatin combos (AID 1671458); settings: MDA-MB-436 breast carcinoma growth inhibition, drug combinations, stronger effect = higher value;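 further: cells exposed for 96 hours; 0% = vehicle DMSO and 100% = killing by high DMSO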
# [4] = growth inhibition of BT084 medulloblastoma cells, cell-based, ICGC_MB145, cisplatin and BGB IC40 combos (AID 1671461; in the data active means inhibition above about 80%;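 further: cells exposed to drugs for 96 hours; 0% = vehicle DMSO and 100% = high DMSO full killing control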); settings: drug combinations, stronger effect = higher value
# [5] = growth inhibition of RCMB18 medulloblastoma cells, cell-based, cisplatin and BGB IC40 combos (AID 1671462; in the data active means inhibition above about 80%;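 further: cells exposed to compound for four days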); settings: stronger effect = higher value
# [6] = circadian clock period modulators, cell-based, LOPAC library, luminescence reporter (AID 2774); settings: circadian reporter cells, at 7 µM, actives lie on both sides;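 further: values are relative to mean of DMSO wells on each plate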
# [7] = tested on: Hepatitis C virus NS3 helicase; experiment: HCV NS3 helicase inhibitors, primary screen, biochemical, fluorescence polarization, LOPAC1280 library (AID 687035; in the data active means inhibition above about 37%); settings: Purified HCV NS3 helicase, Cy5-dT15 ssDNA binding fluorescence polarization; stronger effect = higher value; concentration not given here
# [8] = Cy5 fluorescence quenching or enhancement artefacts, artefact control for HCV NS3 helicase inhibitor project, biochemical, LOPAC1280 (AID 687037); settings: Cy5-DNA-NS3h complex fluorescence interference counterscreen
# [9] = polyglutamine-triggered caspase-3 activation inhibitors, cell-based (AID 1583); settings: polyglutamine-induced caspase-3 activation, cell assay; stronger effect = higher value;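 tested at 10 µM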
# [10] = suppressors of polyQ aggregation in yeast, 75Q-TubU reporter (AID 1593); settings: Yeast 75Q polyglutamine aggregation reporter
# [11] = rescue of polyQ-huntingtin neuronal dysfunction in worms, whole organism, C. elegans mechanosensory neurons, N-terminal huntingtin (AID 1599); settings: touch response, stronger effect = higher value
# [12] = inhibitors of mitochondrial cytochrome c release, biochemical, purified mitochondria (AID 1603); settings: stronger effect = lower value;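 further: mouse liver mitochondria challenged with calcium chloride; signal normalized to the plate average as 100%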
# [13] = inhibitors of polyQ protein aggregation (AID 1604); settings: polyglutamine-induced protein aggregation inhibition assay; stronger effect = higher value; tested at 2.5 µM
# [14] = enhancers of glutamate uptake in motor neurons, MN-1 cell line (AID 1612); settings: MN-1 motor neuron cells, stronger effect = higher value;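 further: tested at 1 µM final; 0% = mean of DMSO vehicle wells on each plate; positive means more glutamate uptake than control and negative means less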
# [15] = suppressors of polyglutamine aggregation in yeast, 75Q-TubH (AID 1616); settings: S. cerevisiae 75Q-TubH polyglutamine aggregation suppression; stronger effect = higher value
# [16] = phospholipid biosynthesis inhibitors in animal cells, primary screen, cell-based, LOPAC library, screen 4 (AID 1347384); settings: phospholipid biosynthesis inhibition screen, at 10 µM
# [17] = Cy5 fluorescence interference with SSB-bound oligo, artefact control for HCV NS3 helicase inhibitor project, biochemical, NIH Clinical Collection, E. coli SSB (AID 743268)
# [18] = tested on: Hepatitis C virus NS3 helicase; experiment: HCV NS3 helicase inhibitors, primary screen, biochemical, fluorescence polarization, NIH Clinical Collection (AID 743270); settings: NS3 helicase binding to Cy5-dT15 DNA, stronger effect = higher value, concentration not given here
# [19] = molecular target: Single-stranded DNA-binding protein (Escherichia coli (strain K12)) (UniProt P0AGE0); experiment: E. coli SSB displacement from DNA, counter-screen for HCV NS3 helicase inhibitor project, biochemical, fluorescence polarization, NIH Clinical Collection (AID 743271; in the data active means inhibition above about 28%); settings: stronger effect = higher value, concentration not given here
# [20] = fluorescence interference in NS3h assay format, artefact control for HCV NS3 helicase inhibitor project, biochemical, NIH Clinical Collection (AID 743272); settings: fluorescence interference counterscreen, stronger effect = lower value;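 further: HCV NS3 helicase with a Cy5 labelled single stranded DNA probe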
# [21] = measured here: with BGB IC20 combination, at 0.5 µM
# [22] = measured here: with cisplatin IC20 combination, at 0.5 µM
# [23] = measured here: with BGB IC20, at 0.5 µM
# [24] = measured here: with BGB IC20, at 5 µM
# [25] = measured here: with cisplatin IC20, at 0.5 µM
# [26] = measured here: with cisplatin IC20, at 5 µM
# [27] = measured here: BGB combination, at 0.5 µM
# [28] = measured here: BGB combination, at 5 µM
# [29] = measured here: cisplatin combination, at 0.5 µM
# [30] = measured here: cisplatin combination, at 5 µM
# [31] = cisplatin combination, at 0.5 µM
# [32] = measured here: BGB IC40 combination 0.05 uM, at 0.05 µM
# [33] = measured here: BGB IC40 combination, at 0.05 µM
# [34] = measured here: combination with cisplatin, at 0.5 µM
compound,measurement,setting,value
CN1C[C@@H]2C[C@H]1CN2c1cc2c(cc1F)c(=O)c(C(=O)O)cn2C1CC1,inhibition,"[1]; BGB combo, at 5 µM",-34.1%
same,inhibition,[1]; at 0.5 µM,-30.1% (inactive)
same,inhibition,"[1]; cisplatin combo, at 5 µM",-33.7%
same,inhibition,[1]; [21],-23.1%
same,inhibition,[1]; [22],-48.5%
same,inhibition,"[1]; single agent, at 5 µM",-33.7%
same,inhibition,[2]; at 0.5 µM,-40.1% (inactive)
same,inhibition,[2]; [23],-66.1%
same,inhibition,[2]; [24],-64.1%
same,inhibition,[2]; [25],-24.8%
same,inhibition,[2]; [26],-32.6%
same,inhibition,"[2]; single agent, at 5 µM",-25%
same,inhibition,[3]; at 0.5 µM,-9.69% (inactive)
same,inhibition,[3]; [27],1.19%
same,inhibition,[3]; [28],-5.03%
same,inhibition,[3]; [29],-28.1%
same,inhibition,[3]; [30],-7.33%
same,inhibition,[4]; at 0.5 µM,-14.9% (inactive)
same,inhibition,[4]; [31],-11.4%
same,inhibition,"[4]; cisplatin combination, at 5 µM",-13.9%
same,inhibition,[4]; [32],0.828%
same,inhibition,"[4]; single agent, at 5 µM",-12.4%
same,inhibition,[5]; at 0.5 µM,-27.5% (inactive)
same,inhibition,"[5]; cisplatin combo, at 5 µM",-18.3%
same,inhibition,[5]; [33],-12.7%
same,inhibition,[5]; [34],-81.8%
same,inhibition,"[5]; single agent, at 5 µM",-17.7%
CN(C)CCCO[C@@H]1[C@H]2OC(C)(C)O[C@H]2O[C@@H]1C(O)CO (some centres undefined),period change,[6],-0.08 h (inactive)
same,inhibition,[7],-4% (inactive)
same,fluorescence ratio (interference),[8],1 (inactive)
CCCn1cnc2c1c(=O)n(CCCCC(C)=O)c(=O)n2C,period change,[6],0.185 h (inactive)
same,inhibition,[7],1% (inactive)
same,fluorescence ratio (interference),[8],1 (inactive)
Cc1ccc2nc(N)[nH]c(=O)c2c1Sc1ccncc1,inhibition,"[1]; BGB combo, at 5 µM",21.4%
same,inhibition,[1]; at 0.5 µM,-26.6% (inactive)
same,inhibition,"[1]; cisplatin combo, at 5 µM",28.1%
same,inhibition,[1]; [21],-32.4%
same,inhibition,[1]; [22],-14.7%
same,inhibition,"[1]; single agent, at 5 µM",43.4%
same,inhibition,[2]; at 0.5 µM,-33.1% (inactive)
same,inhibition,[2]; [23],-36.1%
same,inhibition,[2]; [24],7.13%
same,inhibition,[2]; [25],-25.9%
same,inhibition,[2]; [26],0.276%
same,inhibition,"[2]; single agent, at 5 µM",0.242%
same,inhibition,[3]; at 0.5 µM,-7.12% (inactive)
same,inhibition,[3]; [27],-5.47%
same,inhibition,[3]; [28],11%
same,inhibition,[3]; [29],-13.7%
same,inhibition,[3]; [30],37.3%
same,inhibition,[4]; at 0.5 µM,3.52% (inactive)
same,inhibition,[4]; [31],-1.35%
same,inhibition,"[4]; cisplatin combination, at 5 µM",-137%
same,inhibition,[4]; [32],-7.71%
same,inhibition,"[4]; single agent, at 5 µM",6.61%
same,inhibition,[5]; at 0.5 µM,-22.7% (inactive)
same,inhibition,"[5]; cisplatin combo, at 5 µM",-4.62%
same,inhibition,[5]; [33],-25.2%
same,inhibition,[5]; [34],-45.9%
same,inhibition,"[5]; single agent, at 5 µM",12.6%
Cc1ccc(O)cc1,inhibition,[9],26.8%
same,score,[10],0.73
same,rescue above control,[11],-1.33
same,cytochrome c release ratio,[12],0.32
same,inhibition of aggregation,[13],83.3%
same,glutamate uptake change,[14],1.82%
same,aggregation suppression score,[15],1.04
O=C(O)CCC(=O)OC[C@@H](NC(=O)C(Cl)Cl)[C@H](O)c1ccc([N+](=O)[O-])cc1,inhibition,[9],29.9%
same,score,[10],1.53
same,rescue above control,[11],-1.33
same,cytochrome c release ratio,[12],0.7
same,inhibition of aggregation,[13],74.7%
same,glutamate uptake change,[14],7.22%
same,aggregation suppression score,[15],1.43
CNS(=O)(=O)CCc1ccc2[nH]cc(C3CCN(C)CC3)c2c1,outcome,[16],inactive
CCc1cccc(N(C)C(N)=Nc2cccc3ccccc23)c1,period change,[6],-0.08 h (inactive)
same,inhibition,[7],1% (inactive)
same,fluorescence ratio (interference),[8],1 (inactive)
same,outcome,[16],inactive
CN1CCN(C2Cc3ccccc3Sc3ccc(Cl)cc32)CC1 (centres undefined),period change,[6],0.285 h (inactive)
same,inhibition,[7],-1% (inactive)
same,fluorescence ratio (interference),[8],1 (inactive)
same,outcome,[16],inactive
O=C(CCCN1CCC(O)(c2cccc(C(F)(F)F)c2)CC1)c1ccc(F)cc1,period change,[6],0.235 h (inactive)
same,inhibition,[7],-3% (inactive)
same,fluorescence ratio (interference),[8],1 (inactive)
same,outcome,[16],inactive
NC1=NCC2c3ccccc3Cc3ccccc3N12 (centres undefined),inhibition,[7],-2% (inactive)
same,fluorescence ratio (interference),[8],1 (inactive)
same,outcome,[16],inactive
NC(=O)c1cccnc1,fluorescence ratio,[17],1.01 (inactive)
same,inhibition,[18],0.66% (inactive)
same,inhibition,[19],-1.97% (inactive)
same,fluorescence ratio,[20],1.01 (inactive)
CC(C)NCC(O)COc1cccc2[nH]ccc12 (centres undefined),inhibition,[9],-39.9%
same,score,[10],1.28
same,rescue above control,[11],3.36
same,cytochrome c release ratio,[12],0.95
same,inhibition of aggregation,[13],83.3%
same,glutamate uptake change,[14],11.9%
same,aggregation suppression score,[15],1.28
same,period change,[6],0.015 h (inactive)
same,inhibition,[7],-5% (inactive)
same,fluorescence ratio (interference),[8],1 (inactive)
same,fluorescence ratio,[17],0.9 (inactive)
same,inhibition,[18],-5.91% (inactive)
same,inhibition,[19],2.57% (inactive)
same,fluorescence ratio,[20],0.9 (inactive)
same,outcome,[16],inactive

# Source: PubChem BioAssay
